The source made the active and inactive calls. How the source made its calls: active means hit-call score of the fitted dose curve at least 0.9, where 1 is the maximum; inactive means score below 0.9.

Read-out in the assay: solute carrier (SLCO1B1), SLCO1B1 (gene 10599)
Kind of assay: LTEA_HepaRG_SLCO1B1: Life Technologies and Expression Analysis (LTEA) Assay for solute carrier (SLCO1B1) using HepaRG (AID 2283530). The settings on record: mRNA level, 48 h; actives raise or lower the signal. How it is done: LTEA_HepaRG is a cell based, multiplexed-readout assay that uses HepaRG, a human liver cell line, with measurements taken at 48 hours after chemical dosing on a 96-well plate.LTEA_HepaRG_SLCO1B1 is one of 102 assay component(s) measured in the LTEA HepaRG cell culture assay. It is a marker of NR mediated transport.Data from the assay component LTEA_HepaRG_SLCO1B1 was analyzed into 1 endpoint. This assay endpoint, LTEA_HepaRG_SLCO1B1, was analyzed with bidirectional fitting relative to DMSO as the negative control and baseline of activity. Using a type of inducible reporter, measures of mRNA induction for gain or loss-of-signal activity can be used to understand regulation of transcription factor activity. To generalize the intended target to other relatable targets, this assay endpoint is annotated to the transporter intended target family, where the subfamily is organic anion transporter.
A total of 1060 chemcials from the ToxCast library were tested in eight-point concentration-response experiments. Cell culture and cytotoxicity assays were conducted at Thermo Fisher Scientific's Custom Services facility (Madison, WI). A single lot of human HepaRG cells (Thermo Fisher Scientific, Frederick, MD) was used for the cell culture experiments. 96-well format collagen type I coated plates of human HepaRG cells were prepared using established methods. Briefly, cryopreserved HepaRG cells were thawed, plated at a density of approximately 100,000 cells/well in HepaRG Thaw, Plate, and General Purpose media (HPRG770, Thermo Fisher Scientific), and incubated for 48 hours. 0.5% DMSO was selected as vehicle control to balance the requisite need of DMSO in HepaRG cultures to maintain differentiation (for example, baseline metabolism, proportions of hepatocytes vs. cholangiocytes), while enabling further hepatic receptor pathway activation (for example, PXR and CAR) in response to chemical exposure. 48 hours after plating, the culture medium was replaced with HepaRG Serum-Free Incudtion Media. Cells were exposed to each test chemical in duplicate and maintained in CO2 incubators for another 48 hours. Chemical plates were thawed to room temperature and 200x concentrations of treatment groups were prepared. 8-point conentration-reponse curves were made with the highest exposure at 100 uM, followed by half-log dilutions, all in 0.5% DMSO. Each test plate contained variouse controls, induction positive controls (1mM phenobarbital), cytotoxicity positive controls ([…] aflatoxin B1), vehicle controls (0.5% DMSO), and total lysis controls (0.5% DMSO). Cell morphology images were taken using an Essen IncuCyte FLR automated microscope, with six 96-well plates imaged in about 24 minutes. Images were captured and exported and JPEG files. Spent culture media was transfered to black-well plates for the LDH assay, and remaining media was sorted at -80 C for later use. Cells were treated with RLT buffer and frozen until shipped for gene expression analysis. Total RNA was isolated from the cell suspension in 75 uL of Buffer RLT (Qiagen, Germantown, MD 20874) by Quintiles/Expression Analysis (Durham, NC) using a custom isolation procedure. Total RNA from each plate well was transferred to a preamplification plate. Fluidigm's 96.96 Dynamic ArrayTM (Fluidigm, Amsterdam, the Netherlands) technology was used for gene expression analyses by quantitative reverse transcription polymerase chain reaction (qRT-PCR, performed by Quintiles/Expression Analysis, Durham, NC)89. Standard TaqManTM Assays (Applied Biosystems/ThermoFisher Scientific, Foster City, CA) were used to assess the expression of 93 genes selected based on their selectivity and sensitivity to important hepatic receptors known to be modulated by environmental chemicals; importance in human hepatocyte functionality; and hepatotoxicity. […]
With `CCCCCCCCCCCCc1cccc(S(=O)(=O)O)c1`, the molecule was classed as inactive.
Next, `O=C(O)C1(c2ccc3c(c2)OC[C@H](Cc2ccc(-c4ccccc4)cc2)[C@H]3O)CCCC1`: “inactive”; `COc1ccccc1N`: “inactive”.
Turning to `OCCN(CCO)CCO`, the molecule was called inactive.
Consider `Clc1cccc(Cl)c1Cl`, for which the result was inactive.
`CN(C)C(=S)S`: the molecule was classed as inactive.
Next, `Oc1cc(Cl)c(Cl)cc1Cl`: “inactive”; `Cc1cc(C)cc(C)c1`: “inactive”; `CC(C)(C)c1ccccc1O`: “inactive”.
Consider `CC(C)O.CC(C)O.OCCN(CCO)CCO.OCCN(CCO)CCO.[Ti]`, for which the result was inactive.
On to `O=C(N[C@H]1CN2CCC1CC2)c1ccc2c(c1)OCCO2`, for which the outcome was inactive.
For `Oc1c(Cl)cc(Cl)cc1Cl`, the outcome was inactive.
In the case of `Clc1cccc(Cl)c1`, the outcome was inactive.
The entry for `N#Cc1cccnc1` is “inactive”.

For the origin of these results see PubChem BioAssay (EPA / NIEHS).
